ChEMBL document CHEMBL3988442, “University of Dundee, Small-Polar-MMV Screening Library” (2021)

Legend:
[1] = target: T1, Aspartate--tRNA(Asp/Asn) ligase (Mycobacterium tuberculosis (strain ATCC 25618 / H37Rv)) (UniProt P9WFW3); assay: Assay for Asp RNA synthetase-1 from Mycobacterium tuberculosis; assay type: functional; parameters: scale not given: direction of the effect not stated beside the values; conditions: 30 µM; also: in the data most compounds retested in dose-response had high values
T1 sequence (whole entry): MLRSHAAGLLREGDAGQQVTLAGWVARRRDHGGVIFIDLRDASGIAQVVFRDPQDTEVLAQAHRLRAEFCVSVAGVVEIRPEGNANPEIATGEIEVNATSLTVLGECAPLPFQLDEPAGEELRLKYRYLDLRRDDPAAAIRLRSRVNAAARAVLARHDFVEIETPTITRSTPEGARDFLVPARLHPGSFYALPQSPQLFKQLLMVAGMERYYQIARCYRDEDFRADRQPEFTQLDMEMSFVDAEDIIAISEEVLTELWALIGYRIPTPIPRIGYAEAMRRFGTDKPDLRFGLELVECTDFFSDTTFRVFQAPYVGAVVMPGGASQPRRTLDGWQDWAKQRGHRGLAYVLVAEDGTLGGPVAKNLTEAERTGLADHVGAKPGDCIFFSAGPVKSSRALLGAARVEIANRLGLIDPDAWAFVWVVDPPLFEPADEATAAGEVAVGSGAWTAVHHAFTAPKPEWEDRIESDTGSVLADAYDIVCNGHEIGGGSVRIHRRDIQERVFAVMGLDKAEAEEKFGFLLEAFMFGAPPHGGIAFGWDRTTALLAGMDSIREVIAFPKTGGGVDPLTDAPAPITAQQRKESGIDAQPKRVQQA

[2] = target: Shiga toxin 2 (Escherichia coli O157:H7) (UniProt P09385+P09386); assay: E. coli 0.157:H7 Shiga Toxin SOP - stx2 screening assay; assay type: functional; parameters: scale not given: direction of the effect not stated beside the values; conditions: 30 µM

SMILES	Percent Effect [1]	Percent Effect [2]
Cc1cc(C(=O)N2Cc3ccccc3OC3(CCOCC3)C2)nc(N)n1	0.67%	3.58%
Cc1csc(CN2CC[C@H]3C[C@H](c4nnc(C)[nH]4)O[C@@H]3C2)n1	1.94%	0.515%
O=C(N[C@@H]1CN(c2ncccn2)[C@@H]2CCCO[C@@H]21)c1cnccn1	7.31%	2.14%
